# The entries come from a sample that favours hits as a whole.
# KDM5B inhibitor = inhibitors of human KDM5B histone demethylase | 220,000 tested, 2.6% active | Potency, µM (top dose mostly 57.7 µM), hits mostly inhibitors | KDM5B demethylase, FDH-coupled NADH fluorescence (FDH is formaldehyde dehydrogenase) | AID 1347165; active = well fitted inhibition curve with a large enough effect; note: 0% is about no effect; nearly all actives have a fitted effect of over 70% in size
# Target sequence (Q9UGL1 whole entry, looked up): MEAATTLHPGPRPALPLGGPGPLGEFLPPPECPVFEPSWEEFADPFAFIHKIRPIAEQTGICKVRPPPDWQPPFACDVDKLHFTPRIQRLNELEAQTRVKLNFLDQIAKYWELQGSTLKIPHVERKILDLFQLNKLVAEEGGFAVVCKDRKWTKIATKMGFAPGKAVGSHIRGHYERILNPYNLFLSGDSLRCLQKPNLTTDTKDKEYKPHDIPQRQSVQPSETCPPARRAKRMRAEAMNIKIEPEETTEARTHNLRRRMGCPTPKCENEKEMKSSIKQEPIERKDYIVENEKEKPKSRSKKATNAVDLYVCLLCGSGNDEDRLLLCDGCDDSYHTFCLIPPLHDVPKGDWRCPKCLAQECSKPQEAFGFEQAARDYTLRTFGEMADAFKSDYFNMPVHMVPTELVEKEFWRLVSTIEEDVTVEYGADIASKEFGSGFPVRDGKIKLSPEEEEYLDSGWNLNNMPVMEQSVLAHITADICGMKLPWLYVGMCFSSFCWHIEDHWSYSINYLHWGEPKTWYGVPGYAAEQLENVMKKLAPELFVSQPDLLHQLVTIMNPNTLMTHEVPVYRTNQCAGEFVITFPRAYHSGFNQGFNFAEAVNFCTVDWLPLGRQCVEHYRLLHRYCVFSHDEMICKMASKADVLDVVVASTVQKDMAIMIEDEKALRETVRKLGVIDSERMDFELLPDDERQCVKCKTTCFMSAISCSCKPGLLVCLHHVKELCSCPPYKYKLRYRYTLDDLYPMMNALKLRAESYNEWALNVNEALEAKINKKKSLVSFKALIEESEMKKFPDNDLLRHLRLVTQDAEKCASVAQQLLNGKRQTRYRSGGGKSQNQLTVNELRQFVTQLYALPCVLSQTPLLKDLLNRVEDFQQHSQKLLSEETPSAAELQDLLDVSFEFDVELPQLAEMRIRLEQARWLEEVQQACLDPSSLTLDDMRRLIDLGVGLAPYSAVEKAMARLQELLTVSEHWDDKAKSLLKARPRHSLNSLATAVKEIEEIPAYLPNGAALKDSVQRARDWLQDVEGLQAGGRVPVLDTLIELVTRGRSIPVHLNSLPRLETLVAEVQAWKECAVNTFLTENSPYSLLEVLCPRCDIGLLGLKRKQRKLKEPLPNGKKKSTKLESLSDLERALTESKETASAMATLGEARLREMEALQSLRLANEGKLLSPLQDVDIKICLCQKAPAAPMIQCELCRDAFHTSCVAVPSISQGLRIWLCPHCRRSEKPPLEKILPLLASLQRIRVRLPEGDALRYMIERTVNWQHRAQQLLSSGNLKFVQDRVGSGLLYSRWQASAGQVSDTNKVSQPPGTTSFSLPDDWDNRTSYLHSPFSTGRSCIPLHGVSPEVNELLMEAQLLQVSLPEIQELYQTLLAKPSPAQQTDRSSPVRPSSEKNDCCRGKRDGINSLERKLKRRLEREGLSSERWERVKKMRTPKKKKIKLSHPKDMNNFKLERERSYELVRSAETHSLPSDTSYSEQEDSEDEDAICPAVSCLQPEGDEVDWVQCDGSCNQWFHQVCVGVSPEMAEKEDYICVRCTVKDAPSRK
#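 Inhibition is measured as reduced NADH fluorescence generation from FDH coupling to formaldehyde release. Truncated KDM5BΔAP at 200 nM final acts on H3K4me3 peptide (12.5 µM in substrate mix) in pH 7.5 HEPES buffer with Tween-20, 30 min, room temperature.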
# The depositor's hits bear a star; i = inactive. Potency is the fitted concentration of half-maximal effect.
SMILES,KDM5B inhibitor
COCCNc1ncc(-c2ccsc2)c2c1OCC2,35µM*
CC(=O)NCC(=O)N(c1ccc(C)cc1)C1(C(=O)Nc2ccc(C)cc2)CCCCC1,i
CCC(=O)Nc1ccc(-c2csc(NCc3ccco3)n2)cc1,i
O=C(CCc1ncc(-c2ccc(F)cc2F)o1)Nc1ccc2c(c1)C(=O)NC2,i
COc1ccc(C(=O)N2CCC(C(=O)NC(C)c3cccc(Cl)c3)CC2)c2ccccc12 (centres undefined),i
Cc1ccccc1CNC(=O)COC(=O)c1cc2ccccc2[nH]1,i
CN(C(=O)CSc1nnc(Nc2ccccc2F)s1)c1ccccc1,i
COc1ccc(C(=O)NC[C@H]2O[C@H](Cc3cc(CN4CCOCC4)on3)CC[C@@H]2O)cc1,i
Cc1noc(C)c1-c1cnc(Nc2ccc(F)c(Cl)c2)c2c1CCO2,18µM*
Cc1ccccc1Cn1c(N2CCC(C(=O)N3CCCC3)CC2)nc2ccccc21,i
Cc1cc2cc(-c3c(C)noc3C)nc(N3CCN(c4ccccn4)CC3)c2o1,32µM*
Cc1noc(-c2cn(C3CCN(C(=O)c4cccc(C(F)(F)F)c4)CC3)nn2)n1,i
CCC1Oc2ccc(NC(=O)c3ccccc3Cl)cc2CN(Cc2ccccc2F)C1=O (centres undefined),i
CC(C)c1noc(-c2cccn3c(CNC(=O)c4cc(F)ccc4F)nnc23)n1,25µM*
COCCOc1ccc2c(n1)CCN(C(=O)c1ccc(C(C)C)cc1)C2,i
Clc1ccccc1C1=Nc2ccc(Br)cc2C(c2ccccc2Cl)=Nc2ccc(Br)cc21,i
COc1cccc(C2Cn3nnc(-c4nc(-c5cccc(C)c5)no4)c3CO2)c1 (centres undefined),i
COc1ccc(C(=O)NCC(=O)N2CCN(c3ccccn3)CC2)c(C)c1,22µM*
N#Cc1ccccc1COc1ccc(C(=O)c2ccccc2)cc1,i
CC(C)c1ccc(NC(=O)NC(=O)C(F)(F)F)cc1,i
COCC(=O)Nc1ccc(-c2c(-c3ccccc3OC)nn(-c3ccc(C)cc3)c2OC(C)=O)cc1,22µM*
Cc1ccccc1CN1CCN(c2nc3c(c(=O)[nH]c(=O)n3C)n2C/C=C/c2ccccc2)CC1,i
CC(CC(=O)NCCc1ccccn1)c1ccccc1 (centres undefined),i
O=C(c1coc(COc2cccc(C(F)(F)F)c2)n1)N1CCCCCCC1,i
CCCCC(CC)CNC(=S)Nc1ccc(C)cc1C (centres undefined),i
SMILES,KDM5B inhibitor
CN(C)c1ncccc1CNC(=O)C1CCCN(S(C)(=O)=O)C1 (centres undefined),i
COc1ccc(C(=O)N[C@H]2CO[C@H]3[C@@H]2OC[C@@H]3n2nnnc2Oc2ccc3c(c2)OCO3)cc1,35µM*
Cn1cccc1CN1CCC2(CC1)CC(=O)c1ccc(Cl)cc1O2,i
CC(C)(C)c1ccc(C(=O)/C=C/c2cccc([N+](=O)[O-])c2)cc1,i
CCCCNC(=O)c1ccc(C#N)cc1,i
COc1ccc(C(=O)/C=C/c2cccc(N)c2)cc1,i
Cn1ccnc1C(=O)N1CCCCCCNC(=O)[C@@H]2C[C@@H](c3nc(-c4cccnc4)no3)C[C@@H]21,i
C[C@H](NC(=O)c1cc(-c2ccccc2)nc2ccccc12)C(=O)O,i
CC(=O)NNC(=S)Nc1ccc(C)c(C)c1,i
Cc1ccc(-c2cc(C(=O)N3CCC4(CC(=O)NC4=O)C3)n[nH]2)o1 (centres undefined),i
O=C(c1n[nH]c2c1CCCC2)N1CCC(n2cc(-c3nc(-c4ccccc4)no3)nn2)CC1,i
Cc1ccc(S(=O)(=O)c2nnn3c2nc(N2CCOCC2)c2ccccc23)cc1C,79µM*
O=C(c1cnc2c(cnn2Cc2ccccc2)c1)N1CCCc2ccccc21,i
Cc1cc(C)cc(C(=O)Nc2ccc(C(=O)N(C)C)cc2)c1,i
CC(O)CNc1ccc(-c2nc(CCCc3ccccc3)no2)cn1 (centres undefined),i
Cc1cccc(NC(=O)Cn2c(N(C)Cc3ccccc3)nc(C)cc2=O)c1,i
O=C(Nc1cccc(Cl)c1)Nc1c(N2CCCC2)c2ccccc2oc1=O,i
Cc1noc(C)c1-c1ncc2c(n1)OCCN(Cc1ccccc1)C2=O,i
NC(=O)c1ccsc1NC(=O)COC(=O)c1cccc(Cl)c1Cl,i
O=C(NCc1nnc2c(-c3nc(C4CC4)no3)cccn12)c1ccc(F)c(Cl)c1,28µM*
O=C(NCCNc1ccc(C(F)(F)F)cn1)C1CC=CCC1 (centres undefined),i
O=C(CC1CCN(C(=O)c2ccc3nc(-c4ccccc4)oc3c2)CC1)NCCN1CCCCC1,i
O=C(NCCCc1ccccc1)c1cncc(Br)c1,i
COc1ccc(Nc2ncnc3onc(C)c23)cc1Cl,i
CCOc1cc(C2C=C(C(=O)O)Nc3ncnn32)ccc1OC(C)C (centres undefined),i
SMILES,KDM5B inhibitor
CN1CC2(CCCN(CC3CC3)C2)c2cc(C(=O)NCCOc3ccccc3)ccc21 (centres undefined),35µM*
Cc1cc(NC(=O)COC(=O)c2sc3ccccc3c2C)no1,i
NC(=O)COc1ccc(C(=O)N[C@@H]2CN(Cc3ccccn3)CCC[C@H]2O)cc1,32µM*
Cc1nn(CC(=O)NCCCN2CCCCC2)c(=O)c2nc(-c3ccccc3)sc12,32µM*
Cc1cccc(NC(=O)CSc2nc(C)c(C)o2)c1C,i
Cc1noc(-c2ccc(OC(F)(F)F)cc2)c1C(=O)NCc1ccccc1Cl,i
O=C(c1ccoc1)N1CCCN(Cc2cn(-c3ccccc3)nn2)CC1,i
CCOc1ccccc1C(=O)NC1(C(F)(F)F)C(=O)Nc2c1c(=O)[nH]c(=O)n2Cc1ccccc1 (centres undefined),i
COc1nccc(N2CCC(CC(=O)NCc3cccc(C(F)(F)F)c3)CC2)n1,i
O=C(O)c1ccccc1C(=O)N[C@H]1CO[C@H]2[C@@H]1OC[C@@H]2n1nnnc1Oc1ccc2c(c1)OCO2,i
COc1ccc(NC(=O)Nc2ccc(C)n(CC(=O)N3CCCN(C)CC3)c2=O)cc1,i
CNC(=O)c1cc2cc(-c3c(C)noc3C)nc(-c3cccc(OC)c3OC)c2o1,i
CC(=O)c1ccc(N2CCN(C(=O)c3csc(-c4ccc(C)cc4)n3)CC2)cc1,i
C=CCNC(=O)[C@@H]1Cc2cn(CC=C)c3cccc(c23)[C@H](CC(C)C)N1,i
COc1ccc(CCNc2oc(C(C)C)nc2C#N)cc1,i
O=C(C1Cc2ccccc2S1)N(Cc1ccc(C(F)(F)F)cc1)C1CC1 (centres undefined),i
CCN(CC)CCNC(=O)C(=O)Nc1cccc(N2CCCS2(=O)=O)c1,i
Cc1cc(C)cc(NC(=O)CC2CC3CCC2C3)c1 (centres undefined),i
COc1ccc(NC(=O)c2ncoc2-c2ccc(C)o2)cc1OC,i
O=C(Cc1cccc(F)c1)NCCc1noc(-c2cccnc2)n1,i
CN(CCc1ccccn1)c1ccc(-c2nc(COc3ccccc3)no2)cn1,28µM*
CC(Cc1cccnc1)Nc1cc(-c2ccccc2F)nc2ccnn12 (centres undefined),28µM*
CCn1nc(C(=O)OCc2nc(-c3cccc(Br)c3)no2)c2ccccc2c1=O,i
O=C(Nc1ccc(-c2nc3ccccc3o2)cc1)C1CCCC1,i
COc1cccc2c(Nc3ccc(C)cc3)cc(C)nc12,i
SMILES,KDM5B inhibitor
Cc1noc(-c2nc(Cc3ccc(F)cc3)no2)n1,i
Cc1ccc(C(=O)NCc2ccc(-c3csc(C)n3)cc2)cc1,i
Fc1ccc(-c2csc(-c3ccsc3)n2)cc1F,i
COc1cc(OC)cc(-c2nc(C3CC(=O)N(c4ccc(C)cc4)C3)no2)c1 (centres undefined),32µM*
O=C(NC1CCOCC1)c1ccc2c(c1)C1(CCN(CC3CC3)C1)CN2Cc1ccccc1 (centres undefined),28µM*
Cc1nn2c(N3CCC(O)C3)cc(-c3ccccc3)nc2c1C (centres undefined),28µM*
